This note sets out measurements from ChEMBL document CHEMBL1961873, “Compounds: GSK PKIS; Assays: Nanosyn kinase panel” (2012).

Assay [1] addresses Platelet-derived growth factor receptor beta (Homo sapiens) (UniProt P09619). The following applies: at 1 µM.
For assay [2], the target named is Tyrosine-protein kinase FRK (Homo sapiens) (UniProt P42685). The following applies: at 0.1 µM.
The target is the same in assay [3]. The settings on record: at 1 µM.
In assay [4] the target is Protein-tyrosine kinase 2-beta (Homo sapiens) (UniProt Q14289). The settings on record: at 0.1 µM.
The target is the same in assay [5]. The following applies: at 1 µM.
Assay [6] has as its target Proto-oncogene tyrosine-protein kinase receptor Ret (Homo sapiens) (UniProt P07949). The settings on record: at 0.1 µM.
For assay [7] the target is unchanged. The settings on record: at 1 µM.
Assay [8] relates to Proto-oncogene tyrosine-protein kinase receptor Ret (Homo sapiens), P07949 [V804L]. The settings on record: at 0.1 µM.
The test system is the same in assay [9]. The following applies: at 1 µM.
In assay [10] the test system is Proto-oncogene tyrosine-protein kinase receptor Ret (Homo sapiens), P07949 [Y791F]. The following applies: at 0.1 µM.
Sequence of Proto-oncogene tyrosine-protein kinase receptor Ret (Homo sapiens), P07949 [Y791F] (P07949 whole entry Y791F): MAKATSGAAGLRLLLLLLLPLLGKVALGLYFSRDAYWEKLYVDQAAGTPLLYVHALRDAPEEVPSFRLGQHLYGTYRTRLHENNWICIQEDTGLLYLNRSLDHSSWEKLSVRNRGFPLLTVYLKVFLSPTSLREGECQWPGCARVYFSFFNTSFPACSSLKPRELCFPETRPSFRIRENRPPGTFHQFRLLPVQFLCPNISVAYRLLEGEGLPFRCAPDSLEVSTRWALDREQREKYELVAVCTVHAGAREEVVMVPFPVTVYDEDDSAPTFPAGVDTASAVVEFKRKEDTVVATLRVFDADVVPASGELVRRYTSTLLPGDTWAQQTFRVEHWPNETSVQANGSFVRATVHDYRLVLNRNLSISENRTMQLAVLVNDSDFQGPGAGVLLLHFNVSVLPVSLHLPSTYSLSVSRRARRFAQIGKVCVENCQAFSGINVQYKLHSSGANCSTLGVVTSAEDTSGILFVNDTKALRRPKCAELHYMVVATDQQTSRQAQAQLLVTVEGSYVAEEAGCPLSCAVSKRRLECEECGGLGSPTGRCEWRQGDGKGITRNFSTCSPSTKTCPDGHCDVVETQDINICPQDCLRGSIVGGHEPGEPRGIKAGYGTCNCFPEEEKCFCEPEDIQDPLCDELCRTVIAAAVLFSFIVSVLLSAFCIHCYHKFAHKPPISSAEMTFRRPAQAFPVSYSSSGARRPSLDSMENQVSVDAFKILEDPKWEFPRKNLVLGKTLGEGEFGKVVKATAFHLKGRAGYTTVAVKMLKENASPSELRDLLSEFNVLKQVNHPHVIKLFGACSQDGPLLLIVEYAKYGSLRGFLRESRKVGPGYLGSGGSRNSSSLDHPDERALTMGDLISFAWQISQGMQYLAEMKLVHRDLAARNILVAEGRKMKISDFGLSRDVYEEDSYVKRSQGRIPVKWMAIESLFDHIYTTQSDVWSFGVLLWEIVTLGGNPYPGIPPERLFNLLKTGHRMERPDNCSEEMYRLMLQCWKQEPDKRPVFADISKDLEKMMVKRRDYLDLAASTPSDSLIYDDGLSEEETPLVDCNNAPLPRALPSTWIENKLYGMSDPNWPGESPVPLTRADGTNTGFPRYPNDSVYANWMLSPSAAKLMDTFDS

Sequence of Tyrosine-protein kinase FRK (Homo sapiens) (P42685 whole entry): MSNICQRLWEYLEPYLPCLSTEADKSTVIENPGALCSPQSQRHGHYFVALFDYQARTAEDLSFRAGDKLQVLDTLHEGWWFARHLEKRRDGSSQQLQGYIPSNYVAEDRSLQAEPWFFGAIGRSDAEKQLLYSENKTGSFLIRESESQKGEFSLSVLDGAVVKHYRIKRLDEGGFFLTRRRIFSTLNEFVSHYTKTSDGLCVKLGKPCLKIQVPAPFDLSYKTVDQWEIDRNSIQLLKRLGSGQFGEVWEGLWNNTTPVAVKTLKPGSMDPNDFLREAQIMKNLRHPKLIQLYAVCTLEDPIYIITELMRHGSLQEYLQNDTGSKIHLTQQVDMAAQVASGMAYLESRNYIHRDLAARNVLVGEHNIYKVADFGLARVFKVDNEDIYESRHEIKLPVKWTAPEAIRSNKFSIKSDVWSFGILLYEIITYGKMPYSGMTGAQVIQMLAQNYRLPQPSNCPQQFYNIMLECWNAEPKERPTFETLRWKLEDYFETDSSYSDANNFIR
Sequence of Proto-oncogene tyrosine-protein kinase receptor Ret (Homo sapiens), P07949 [V804L] (P07949 whole entry V804L): as the sequence (P07949 whole entry Y791F) above, with F791Y, V804L counted along it
Sequence of Platelet-derived growth factor receptor beta (Homo sapiens) (P09619 whole entry): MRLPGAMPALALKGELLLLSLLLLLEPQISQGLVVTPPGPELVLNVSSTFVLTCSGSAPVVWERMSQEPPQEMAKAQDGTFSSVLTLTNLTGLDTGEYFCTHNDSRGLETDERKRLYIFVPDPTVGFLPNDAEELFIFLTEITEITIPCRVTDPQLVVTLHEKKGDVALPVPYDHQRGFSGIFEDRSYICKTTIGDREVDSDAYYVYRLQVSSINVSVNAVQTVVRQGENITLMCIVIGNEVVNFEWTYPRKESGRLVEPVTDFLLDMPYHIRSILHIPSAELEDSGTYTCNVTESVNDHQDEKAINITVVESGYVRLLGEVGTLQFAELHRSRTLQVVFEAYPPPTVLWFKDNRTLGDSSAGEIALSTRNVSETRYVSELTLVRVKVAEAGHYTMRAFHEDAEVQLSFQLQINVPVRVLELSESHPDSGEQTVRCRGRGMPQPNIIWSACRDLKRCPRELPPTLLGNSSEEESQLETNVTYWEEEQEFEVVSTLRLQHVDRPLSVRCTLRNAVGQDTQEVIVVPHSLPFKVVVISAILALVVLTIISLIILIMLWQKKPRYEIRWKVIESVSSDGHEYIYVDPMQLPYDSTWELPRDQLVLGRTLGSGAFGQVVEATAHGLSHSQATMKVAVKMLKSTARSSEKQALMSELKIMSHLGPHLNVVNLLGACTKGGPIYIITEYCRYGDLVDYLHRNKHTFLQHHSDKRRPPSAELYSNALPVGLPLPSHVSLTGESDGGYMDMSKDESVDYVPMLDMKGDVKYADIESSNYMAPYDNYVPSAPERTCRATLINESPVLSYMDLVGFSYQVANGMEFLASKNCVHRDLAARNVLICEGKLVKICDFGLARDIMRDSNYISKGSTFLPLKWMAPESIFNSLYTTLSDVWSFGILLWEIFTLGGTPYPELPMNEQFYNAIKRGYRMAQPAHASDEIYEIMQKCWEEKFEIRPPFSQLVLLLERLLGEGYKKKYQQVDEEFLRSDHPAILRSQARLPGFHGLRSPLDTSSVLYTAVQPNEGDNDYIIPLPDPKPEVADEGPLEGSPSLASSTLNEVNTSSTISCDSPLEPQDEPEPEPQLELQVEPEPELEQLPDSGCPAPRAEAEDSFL
Sequence of Proto-oncogene tyrosine-protein kinase receptor Ret (Homo sapiens) (P07949 whole entry): as the sequence (P07949 whole entry Y791F) above, with F791Y counted along it
Sequence of Protein-tyrosine kinase 2-beta (Homo sapiens) (Q14289 whole entry, looked up): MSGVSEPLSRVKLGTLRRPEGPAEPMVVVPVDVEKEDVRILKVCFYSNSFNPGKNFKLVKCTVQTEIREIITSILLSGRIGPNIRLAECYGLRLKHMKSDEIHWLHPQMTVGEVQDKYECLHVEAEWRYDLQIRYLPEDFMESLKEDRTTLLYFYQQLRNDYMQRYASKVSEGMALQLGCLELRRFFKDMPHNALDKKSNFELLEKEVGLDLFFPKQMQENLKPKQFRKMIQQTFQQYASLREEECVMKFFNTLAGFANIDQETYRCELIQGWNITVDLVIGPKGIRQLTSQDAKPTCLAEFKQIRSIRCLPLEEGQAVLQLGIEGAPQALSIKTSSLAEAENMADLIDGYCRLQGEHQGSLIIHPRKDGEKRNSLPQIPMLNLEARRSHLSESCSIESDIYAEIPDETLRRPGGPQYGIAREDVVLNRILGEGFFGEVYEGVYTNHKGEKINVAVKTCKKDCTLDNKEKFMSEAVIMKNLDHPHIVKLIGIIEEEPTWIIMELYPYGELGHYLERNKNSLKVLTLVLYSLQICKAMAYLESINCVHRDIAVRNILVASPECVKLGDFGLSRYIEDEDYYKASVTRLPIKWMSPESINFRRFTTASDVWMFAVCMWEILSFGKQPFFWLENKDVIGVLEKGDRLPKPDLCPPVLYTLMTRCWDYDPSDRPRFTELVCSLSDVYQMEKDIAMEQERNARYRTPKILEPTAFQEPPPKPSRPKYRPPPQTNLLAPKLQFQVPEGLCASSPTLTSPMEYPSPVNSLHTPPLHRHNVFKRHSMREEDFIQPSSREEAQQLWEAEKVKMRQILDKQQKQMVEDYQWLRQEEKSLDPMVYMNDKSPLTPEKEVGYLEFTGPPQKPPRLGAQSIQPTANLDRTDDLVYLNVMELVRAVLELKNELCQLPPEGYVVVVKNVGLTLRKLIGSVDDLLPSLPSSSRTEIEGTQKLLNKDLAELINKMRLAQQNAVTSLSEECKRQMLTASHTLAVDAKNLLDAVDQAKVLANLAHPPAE

By inhibition is commonly meant the change of the read-out against control, counted positive when it falls. Turning to `CCn1c(-c2nonc2N)nc2cnc(Oc3cccc(NC(=O)c4ccc(OCCN5CCOCC5)cc4)c3)cc21`, the inhibition was determined as 9.39% in assay [1]; 2.25% in [2]; 0.86% in [3]; 4.56% in assay [4]; 13% in assay [5]; 6.91% in [6]. Moreover, the inhibition in assay [7] was 10.4%; in [8], 2.37%; in assay [9] it was 6.08%; in [10] it was 5.99%.
In the case of `COc1cc(C)c(NC(=O)CN(C)C)cc1Nc1nc(Nc2cccc(F)c2C(N)=O)c2cc[nH]c2n1`, the inhibition in assay [1] is 15%; in assay [2] it was 0.21%; in assay [3], 1%; in assay [4], 93.1%; in assay [5] it was 98%; in assay [6], 1.91%. For the same compound, the inhibition in assay [7] worked out at 5.56%; in assay [8], 4.41%; in [9], 20.7%; in assay [10], 5.09%.
In the case of `CCn1c(-c2nonc2N)nc2c(C#CC(C)(C)O)nc(CN3CCCC3)cc21`, the inhibition in assay [1] was 12.2%; in assay [2], 0.91%; in assay [3] it was -0.12%; in [4], -0.18%; in [5], -7.23%; in assay [6] it was -0.08%. In addition, the inhibition in assay [7] was found to be 9.99%; in assay [8], 0.92%; in assay [9], 4.79%; in assay [10], 5.91%.
Consider `CCn1c(-c2nonc2N)nc2c(N3CCCC3)nccc21`, for which the inhibition was 8.55% in assay [1]; -0.17% in assay [2]; 0% in [3]; 1.2% in assay [4]; -3.88% in assay [5]; 4.49% in assay [6]. The inhibition in assay [7] was 20.8%; in assay [8] it was 0.68%; in [9], -0.73%; in assay [10], 0%.
With `CC1=C(C(=O)Nc2ccc3[nH]ncc3c2)C(c2ccc(F)cc2)NC(=O)N1` (stereo not drawn), the inhibition in assay [1] was determined as 6.86%; in assay [2] it was 1.9%; in assay [3] it was 1.47%; in assay [4], 10.1%; in [5], 8.37%; in assay [6], 6.58%. Besides, the inhibition in assay [7] stood at 35%; in assay [8], 6.27%; in assay [9], 35.5%; in assay [10] it was 8.37%.
Take `NS(=O)(=O)c1cccc(-c2ccc3c(NC(=O)C4CC4)n[nH]c3c2)c1`: the inhibition in [1] is 5.08%; in [2], 0.47%; in assay [3] it was 1.64%; in assay [4] it was -7.23%; in assay [5], 5.72%; in assay [6] it was 2.41%. Also, the inhibition in [7] is 1.62%; in assay [8] it was -0.14%; in [9], -1.66%; in [10], -2.8%.
`Nc1nc(-c2ccc3c(c2)C(=Cc2cc(Br)c(O)c(Br)c2)C(=O)N3)cs1`: the inhibition was 7.52% in [1]; 0.6% in assay [2]; 3.29% in [3]; -1.15% in [4]; 6.43% in [5]; 7.13% in [6]. In addition, the inhibition in assay [7] came to 12.3%; in assay [8], 1.75%; in assay [9], 9.79%; in assay [10] it was 3.97%.
Regarding `O=C1NC(=O)C(N2CCc3ccccc32)=C1c1ccc(Cl)cc1`, the inhibition amounted to 8.69% in assay [1]; 2.55% in assay [2]; 3.4% in [3]; 8.33% in [4]; 7.03% in assay [5]; 2.35% in [6]. For the same compound, the inhibition in assay [7] was 10.1%; in assay [8], 7.17%; in assay [9], 9.11%; in assay [10], 11.4%.
With `COc1cc2ncn(-c3cc(OCc4ccccc4Cl)c(C(N)=O)s3)c2cc1OC`, the inhibition in assay [1] was 86.5%; in assay [2], 2.63%; in assay [3], 2.45%; in [4], -1.12%; in [5], 6.28%; in [6], 17.7%. The inhibition in [7] was 60.8%; in assay [8] it was 4.73%; in assay [9], 26.9%; in assay [10], 20.7%.
`NC(=O)c1cccc(Nc2nccc(Nc3cccc4[nH]ncc34)n2)c1`: the inhibition in assay [1] is 84%; in assay [2] it was 61.6%; in [3], 93.9%; in assay [4] it was 9.7%; in assay [5], 65.5%; in assay [6], 37.8%. Further, the inhibition was found to be 82.1% in assay [7], 5.88% in [8], 39.4% in [9] and 46% in assay [10].
In the case of `CNC(=O)c1cncc(/C=C/c2c(Cl)cccc2Cl)c1`, the inhibition in assay [1] stood at 17.8%; in assay [2], 3.04%; in assay [3], 11%; in [4], 4.56%; in assay [5], 7.83%; in [6] it was 3.32%. Besides, the inhibition in [7] was determined as 12.3%; in assay [8], 3.35%; in assay [9] it was 10.2%; in assay [10] it was 14.7%.
For `Cc1cccc(-c2n[nH]cc2-c2ccc3ncccc3n2)n1`, the inhibition in assay [1] is 26.5%; in assay [2], 1.55%; in assay [3] it was -0.81%; in assay [4], -4.16%; in [5] it was 0.67%; in assay [6], 1.65%. Also, the inhibition in [7] was 15.1%; in [8] it was -1.82%; in assay [9] it was 2.72%; in assay [10], 3.64%.
With `O=C1Nc2ccc(C(=O)c3ccco3)cc2C1=Cc1cc(Cl)c(O)c(Cl)c1`, the inhibition in [1] worked out at 18.5%; in [2], 1.7%; in [3], 7.16%; in assay [4], 15%; in [5], 34.6%; in [6], 19.6%. For the same compound, the inhibition in [7] stood at 58.1%; in assay [8], 38.4%; in assay [9] it was 74.7%; in assay [10] it was 16%.
As to `COc1ccc(-c2coc3ncnc(N)c23)cc1`, the inhibition was 12.1% in [1]; 1.9% in assay [2]; 2.14% in assay [3]; 4.27% in assay [6]; 11.7% in assay [7]; 4.56% in assay [8]. Further, the values for the inhibition in assay [9] and in assay [10] were 5.32% and 10.4%, respectively.
Regarding `COc1cc(C=NNc2ncnc3c2cnn3-c2ccccc2)ccc1O`, the inhibition in assay [1] was 68.9%; in assay [2], 0.86%; in assay [3], 3.44%; in [4], 4.69%; in assay [5], 14.2%; in assay [6], 43.5%. For the same compound, the inhibition was 80.6% in [7], 13.6% in assay [8], 46.3% in assay [9] and 36.3% in [10].
Consider `COC(=O)Nc1nc2cc(Oc3cccc(NC(=O)Nc4cc(C(F)(F)F)ccc4F)c3)ccc2[nH]1`, for which the inhibition in [1] is 45.3%; in assay [2], -0.02%; in [3], 1.37%; in assay [4], 0.22%; in assay [5], -4.43%; in assay [6] it was 17%. Further, the inhibition stood at 61.1% in assay [7], 4.35% in assay [8], 8.1% in assay [9] and 9.63% in [10].
In the case of `Nc1ncnc2occ(-c3ccc(NC(=O)Nc4cc(C(F)(F)F)cc(C(F)(F)F)c4)cc3)c12`, the inhibition came to 81.5% in assay [1]; 1.36% in assay [2]; 4.51% in [3]; 8.32% in assay [4]; 19.4% in assay [5]; 76.4% in assay [6]. For the same compound, the inhibition turned out to be 81.4% in assay [7], 38.4% in assay [8], 77% in assay [9] and 60.7% in assay [10].
